Hit rate of the full screen: of about 69,000 compounds, about 950 (1.4%) showed an effect of 50% or more. The list comes from a sample in which strong results are over-represented; it also holds similar structures and randomly drawn compounds.
System: Mycobacterium tuberculosis
Assay: Cornell M. t heat shock assay; note: in the data most compounds retested in dose-response had high values
Assay type: functional, organism-based
Parameters: dose or concentration left out as unconfirmed

SMILES | Percent Effect
Cc1ccc(CCNc2ncnc3sc4c(c23)CCNC4)o1 | 98.95%
COc1cccc(OC)c1CN1CC(O)CN(S(C)(=O)=O)CC1=O (stereo not given) | 55.83%
O=C(O)C(F)(F)F.O=C(O)C(F)(F)F.O=C1N(c2cncnc2)CCC12CCCN(Cc1cccnc1)C2 (stereo not given) | -18.13%
Cn1ncc2c(NCCC34CCCN3CCC4)nc(C3CCCC3)nc21 | 90.62%
Cc1cc(Oc2ccc(NC(=O)C3CC3)cc2)cc(C2CCNCC2)n1.Cl | 4.147%
Cc1nc(CNCc2cccc(OC34CCCN(CC3)C4)c2)n[nH]1 (stereo not given) | -9.099%
Cn1cnc2c1CCN(Cc1csc(-c3ccsc3)n1)C2 | 121.8%
c1cn(Cc2ccc(N3CCCN(C4CCCC4)CC3)nc2)cn1 | 1.871%
Cc1nc(C)n(CC2CCCCN2Cc2ncc(C(C)(C)C)o2)n1 (stereo not given) | -15.1%
Cn1nc(C2CCCN(C(=O)CO)C2)cc1O (stereo not given) | 54.18%
Cc1cncc(C(=O)N2C[C@@H]3CN(S(C)(=O)=O)CCO[C@@H]3C2)c1.O=C(O)C(F)(F)F | 15.78%
Cl.FC(F)(F)c1nc(C2CCNCC2)no1 | -8.269%
O=C(CC1CN(Cc2ccccc2)CCO1)NCCN1CCOCC1 (stereo not given) | -41.8%
CC(=O)c1c(C)nn(CC(=O)Nc2ccc(F)cc2)c1C | 21.2%
O=C(Nc1cccnc1)[C@H]1CO[C@H]2CCNC[C@H]2C1.O=C(O)C(F)(F)F.O=C(O)C(F)(F)F | -15.71%
CC(=O)N1N=C(c2ccccc2)OC1C(=O)NCCc1ccc(C)cc1 (stereo not given) | 30.4%
CCc1cc(=O)[nH]c(-n2nc(C3CC3)cc2NC(=O)C2CC2)n1 | 103.7%
CC(=O)N1N=C(c2ccccc2)OC1C(=O)NCCN(C(C)C)C(C)C (stereo not given) | 73.05%
NC(=O)N1CCCC(C(=O)NCc2ccccc2OC(F)(F)F)C1 (stereo not given) | 35.38%
O=C(NC1CC1)[C@@]12CCO[C@@H]1CCN(Cc1ccc3c(c1)OCO3)C2.O=C(O)C(F)(F)F | 3.117%
Cc1c(C2N3C[C@]4(C(C)C)CN2C[C@](C(C)C)(C3)C4=O)[nH]c(=O)[nH]c1=O (stereo not given in full) | 1.038%
Cc1cc(N2CCCC2c2nnc3n2CCCCC3)nc(N)n1 (stereo not given) | -8.114%
Cc1nnc([C@@]23CCO[C@@H]2CCN(S(=O)(=O)c2cccnc2)C3)o1 | 18.46%
CN1CCCN(C(=O)c2cnsn2)c2cc(Cl)ccc21 | -8.8%

SMILES | Percent Effect
Br.CCOc1ccc(N(CC(=O)c2ccccc2)C2=NCCCCC2)cc1 | 104.1%
CCn1ccnc1CNc1nccc(-c2c(C)nn(C)c2C)n1 | 4.641%
CCCc1nnc(N[C@H](C)c2ccc(OC)cc2)o1 | 32.03%
COc1ccnc(N2Cc3cnc(C(C)(C)C)nc3C2)n1 | 14.25%
Br.Cn1cc(CN2CCOC(c3cccc(-c4cncnc4)n3)C2)cn1 (stereo not given) | -10.8%
CCCN(CC1CC1)C(=O)CN1CCCC1c1cnn(C)c1 (stereo not given) | 3.305%
CC(C)[C@H](N)CC(=O)Nc1nc(-c2cnc(N3CCOCC3)nc2)cs1.Cl | -24.08%
O=C(NC[C@]12COC[C@H]1CN(Cc1ccco1)C2)c1ccccc1.O=C(O)C(F)(F)F | -18.08%
COc1cc(CN2CC(=O)N(c3ccc(C)cc3)CC2C)cc(OC)c1 (stereo not given) | 23.62%
CCc1cc(=O)n(CCNC(=O)Nc2ccc(OC(F)(F)F)cc2)cn1 | 32.6%
c1ccc(-c2nc3c(c(NCc4n[nH]c5c4CCC5)n2)CCNC3)cc1 | 105.2%
CS(=O)(=O)N[C@@H]1CCO[C@]2(CCN(C(=O)c3cnccn3)C2)C1 | 9.518%
COc1c(CNC(c2ccccc2)c2nccn2C)c(C)nn1C (stereo not given) | -17.9%
Cn1nc(COc2cccnc2)c2c1CCN(c1cnccn1)C2.O=CO.O=CO | 1.293%
CCc1ncc(C(=O)N2CCCN(C3CCCC3)CC2)cn1 | -5.155%
CC(C)N(C)Cc1cc(=O)n2c(n1)CN(S(=O)(=O)C1CC1)CCC2.O=C(O)C(F)(F)F | 3.887%
N#Cc1cccc(CN2CC[C@@H]3[C@@H]2CC(=O)N3CCN2CCCC2)c1.O=C(O)C(F)(F)F.O=C(O)C(F)(F)F | -3.152%
c1cncc(O[C@H]2COCCN(Cc3c[nH]c4ccccc34)C2)c1 | 58.82%
O=C(O)C(F)(F)F.c1cnc(N2CCO[C@H]3[C@H](OCC4CCOCC4)CC[C@@H]32)nc1 | 52.27%
CC(C)CCc1nc(CNCC2CCCN2c2cccnn2)cs1 (stereo not given) | 75.49%
Clc1ccc(C2(CNC3=NCCN3)CC2)cc1.I | -24.96%
Cc1[nH]/c(=N\C(=O)c2csc(NC3CC3)n2)sc1C | 102.4%
Cc1ccc(C(=O)N2CCC3(CC2)CN(c2ccccn2)CCO3)cc1.O=C(O)C(F)(F)F | -9.264%
Cc1cc(N2CCOCC2)ccc1NC(C)c1nc(C(C)(C)C)no1 (stereo not given) | 72.1%

SMILES | Percent Effect
Cc1noc(C)c1CS(=O)(=O)Cc1nc(C2CC2)no1 | 6.324%
CC(C)(C)c1nnc(CNc2c(F)cccc2-n2cccn2)o1 | 0.6342%
Cc1oc(-c2ccccc2)nc1CC(=O)NC1=NCCS1 | 20.62%
CC(C)Oc1ncnc2c1CCN(Cc1ccco1)CC2.O=C(O)C(F)(F)F | -23.01%
Cc1nc(CN2CCc3cc(C(=O)O)c(N(C)C)nc3CC2)cs1.O=C(O)C(F)(F)F.O=C(O)C(F)(F)F | 3.488%
CN(CCC(O)c1ccccc1)Cc1nc(-c2ccccc2)no1 (stereo not given) | 28.98%
c1ccc(-c2nc(CN3CCc4c(ncn4C4CC4)C3)cs2)cc1 | 62.99%
COc1ccc(Cl)cc1CS(=O)(=O)Cc1nc(C2CC2)no1 | 45.18%
Cc1ccn(CCC(=O)NCc2ccco2)n1 | 6.355%
Cc1nn(C)cc1-c1cncn1CCN(C)C1CCCC1.Cl | 1.181%
C[C@@H]1CN(CCc2ccccc2)C[C@]12CCN(CC(=O)N(C)C)C2=O.O=C(O)C(F)(F)F | 2.052%
Cc1nc(CN(C)C2CCN(Cc3ccc4ccccc4n3)C2)no1 (stereo not given) | 86.18%
Cc1nc(CN2CCC23CCN(C(=O)c2ccco2)CC3)cs1 | -3.59%
COC(=O)Cn1c(=O)nc2n1C(=O)N(c1ccc(Br)cc1)C2 | 18.41%
CCc1ccc(CN2CCc3ncnc(-c4cccnc4)c3CC2)o1.O=C(O)C(F)(F)F.O=C(O)C(F)(F)F | -16.65%
COCCNC(=O)[C@@]12CCO[C@@H]1CCN(Cc1cc(C)on1)C2.O=C(O)C(F)(F)F | -5.953%
CC(C)CN1CCC2(C=C(C(=O)NC3CC3)c3ccccc32)CC1.O=C(O)C(F)(F)F | -0.1524%
Cc1nc(N2CCOCC2)nc2c1CCN(Cc1ccsc1)CC2.O=C(O)C(F)(F)F | 3.426%
CCn1ccc(C(=O)N2CCCC2c2nnc(-c3scnc3C)o2)n1 (stereo not given) | -2.34%
COC1COC2(CCN(Cc3cccc(Cl)c3)CC2)C1.O=C(O)C(F)(F)F (stereo not given) | -14.26%
COCc1ccc(CN2CCC(O)(Cn3ccc4ncccc43)CC2)o1.Cl | -9.994%
COCCn1cc2c(n1)C(CNCc1nccs1)OCC2.O=C(O)C(F)(F)F.O=C(O)C(F)(F)F (stereo not given) | -27.8%
COc1cccc(-c2nc(CNCCCn3cccn3)cs2)c1 | 37.34%
CN(C)S(=O)(=O)NCc1cccnc1Oc1ccccc1 | -4.23%

SMILES | Percent Effect
Cc1ccc(NC(=O)C(C)N2CCCN(c3nccs3)CC2)c(C)c1 (stereo not given) | 58.85%
CCc1ccc(CN(C/C=C/c2ccccc2)CCOC)nc1 | 98.48%
COCCN1CCCn2c(nc(CNC(=O)COC)cc2=O)C1.O=C(O)C(F)(F)F | 37.74%
O=C(O)C(F)(F)F.O=C(O)C(F)(F)F.O=C1C[C@H]2[C@@H](CCN2C(=O)Cc2ccsc2)N1Cc1cccnc1 | -3.092%
Cn1ccc(C(=O)N2CCC[C@]3(C[C@@H](OCc4ccccn4)CO3)C2)n1.O=C(O)C(F)(F)F | -3.608%
COCCN(C(=O)c1ccccn1)c1nc2c(s1)CCc1c-2cnn1C | 15.96%
COCCN1CCC2(CC1)CN(C(=O)N(C)C)c1ccc(C)cc12.O=C(O)C(F)(F)F | -10.15%
CNS(=O)(=O)CC(=O)N1CC2(CCCC2)c2c(F)cccc21 | 13.66%
CC(C)N(C)Cc1cnc2n1CCN(S(=O)(=O)c1ccccc1)C2.O=C(O)C(F)(F)F | -26.7%
CN1CCC(CNC(=O)c2cccc(C(F)(F)F)c2)c2ccccc21 (stereo not given) | 80.18%
CCC(N)C(=O)N1CCC(OCc2ccc(Cl)c(Cl)c2)CC1.Cl (stereo not given) | 20.26%
CC(C)(C)C(=O)N1C[C@H](c2ccsc2)[C@H]2CN(C3CCCCC3)CC[C@H]21.Cl | 6.818%
O=C(O)C(F)(F)F.O=C1CO[C@@H]2CN(CC3CCOCC3)C[C@H]2N1CC1CC1 | -5.405%
O=c1c2cnc(N3CCOCC3)nc2ccn1Cc1ccco1 | -1.985%
Cn1cc(C(=O)NCc2cn3c(n2)CN(C2CCOCC2)CC3)cn1.O=C(O)C(F)(F)F | -17.41%
CCOCc1cccc(S(=O)(=O)Nc2ncc(C)s2)c1 | 52.82%
Cc1cc(C)c(CNC(=O)NCCNc2cnccn2)c(=O)[nH]1 | -7.276%
c1ccc2c(c1)CCN(c1ncnc3sc4c(c13)CCNC4)C2 | 12.7%
CC(=O)N1CCN(Cc2ccncc2)CC2(CC(=O)N(C)C2)C1.O=C(O)C(F)(F)F.O=C(O)C(F)(F)F (stereo not given) | -4.515%
COCC1c2c(cnn2C)CCN1Cc1cccc(C)c1.O=C(O)C(F)(F)F.O=C(O)C(F)(F)F (stereo not given) | -46.03%
Cc1cccc(N2CC[C@@H]3CN(C(=O)c4ccco4)CCO[C@@H]3C2)n1.O=C(O)C(F)(F)F | 6.087%
Cc1ccc2c(c1)SCC(=O)N2CC(=O)N1CCCC1c1nccs1 (stereo not given) | 34.79%
Cc1ccc(C(=O)N2CC3(CCNCC3)c3cc(Cl)ccc32)cn1.O=C(O)C(F)(F)F.O=C(O)C(F)(F)F | 1.032%
